Among all 650,000 compounds or so, about 6,800 (1%) were called active. The list comes from a sample in which actives are over-represented; it also holds similar structures and randomly drawn compounds. Unmarked numbers belong to inactive results. Rule as the data show it: active = activation above about 4.9%; inactive = the rest.
biological target: G-protein coupled receptor 151 (Homo sapiens) (UniProt Q8TDV0); experiment: activators of human GPR151, primary screen, cell-based, PathHunter beta-arrestin, luminescence (AID 1508602); settings: PathHunter beta-arrestin GPR151 cells, at 11.2 µM, hits give high values;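 also: 0% = median of compound wells and 100% = cells with positive control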
Sequence (Q8TDV0 whole entry, looked up): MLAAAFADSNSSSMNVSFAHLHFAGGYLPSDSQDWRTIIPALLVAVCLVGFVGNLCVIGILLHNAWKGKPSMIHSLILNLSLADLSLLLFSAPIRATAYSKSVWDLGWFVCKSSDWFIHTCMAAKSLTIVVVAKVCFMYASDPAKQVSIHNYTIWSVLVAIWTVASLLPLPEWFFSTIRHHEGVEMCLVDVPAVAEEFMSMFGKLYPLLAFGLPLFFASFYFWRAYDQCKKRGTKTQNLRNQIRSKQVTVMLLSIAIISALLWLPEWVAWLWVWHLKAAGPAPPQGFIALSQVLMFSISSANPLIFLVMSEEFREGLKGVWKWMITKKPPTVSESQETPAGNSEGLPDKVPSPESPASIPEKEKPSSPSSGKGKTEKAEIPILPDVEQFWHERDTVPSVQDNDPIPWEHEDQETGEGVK

With `FC(F)(F)c1cccc(CNc2ncnc3nc(N4CCOCC4)[nH]c23)c1` as the compound, how does the activation read?
Its activation is 1.38%.

For `CCC1C(=O)NCCN1Cc1ccc2c(c1)CN(Cc1c[nH]c3ccccc13)CCO2` (centres undefined), which activation is on record?
The activation was 5.37% (active).

With `O=C(Cn1nnc2ccccc21)N/N=C/c1cccnc1` as the compound, how does the activation read?
Its activation is 0.99%.

For `COc1cc(Nc2ccc(-n3cc(CC(=O)NCCCN4CCCC4=O)c4ccccc43)nn2)cc(OC)c1OC`, which activation is on record?
Its activation is -1.03%.

Which activation does the source give for `O=C(NCc1ccsc1)c1ccc(-n2cccc2)cc1` here?
The activation was 6.14% (active).

Which activation does the source give for `CCOC(=O)c1c(NC(=O)Nc2cccc(Cl)c2)sc2c1CCCC2` here?
Its activation is 0.0535%.

Which activation does the source give for `O=[N+]([O-])c1ccc(Oc2ccc(Cl)c3cccnc23)c(Cl)c1` here?
The activation was 0.725%.

For `O=C1N=C(N2CCN(c3ccc([N+](=O)[O-])cc3)CC2)S/C1=C/c1ccccc1`, which activation is on record?
The activation was -0.706%.

For `CCOc1cc(C#N)ccc1OCC(=O)NCc1ccc2c(c1)OCO2`, which activation is on record?
The activation was -0.667%.

How did the activation turn out when `CCC(=O)NC(c1nnc2n1CCN(Cc1ccc3cccnc3c1)CC2)C(C)C` (centres undefined) was run?
Its activation is 0.149%.

For `Cc1c(Cl)cccc1-n1c(/C=C/c2cccc3ccccc23)nc2ccccc2c1=O`, which activation is on record?
Its activation is 1.58%.

Which activation does the source give for `CCCc1nnc(NC(=O)C(C)Oc2ccccc2)s1` (centres undefined) here?
The activation was 0.536%.

Which activation does the source give for `O=C(N/N=C\c1ccccc1)c1ccccn1` here?
The activation was -3.62%.

With `O=C(Cn1nnc(-c2ccccc2)n1)N/N=C/c1c(O)ccc2ccccc12` as the compound, how does the activation read?
Its activation is 1.41%.

For `CCOC(=O)c1c(-c2ccc([N+](=O)[O-])cc2)csc1NC(=O)c1ccccc1`, which activation is on record?
The activation was -1.07%.

For `COc1cc(C(=O)Nc2c3c(nn2-c2ccc(F)cc2)CSC3)cc(OC)c1OC`, which activation is on record?
The activation was 1.91%.

Which activation does the source give for `O=C(Nc1cccc(Oc2ccc(C(=O)O)c(C(=O)O)c2)c1)c1cccs1` here?
The activation was -1.23%.

For `O=C(CCc1nnc(Cc2cccc(C(F)(F)F)c2)o1)N1CCSCC1`, which activation is on record?
Its activation is -0.806%.

With `Cc1ccc(NC(=O)Cn2c(C)c(C=O)c3ccccc32)cc1C` as the compound, how does the activation read?
The activation was 1.3%.

With `O=C(Cn1c(=O)n(Cc2ccc(F)cc2)c(=O)c2cccnc21)Nc1ccccc1F` as the compound, how does the activation read?
The activation was 0.571%.

Which activation does the source give for `CN(CC(=O)Nc1cccc2c1CCCC2)S(=O)(=O)c1ccc(Cl)cc1` here?
The activation was 5.67% (active).

How did the activation turn out when `O=C(Nc1ccc(F)c(F)c1)c1ccc(N2CC3CC(C2)c2cccc(=O)n2C3)c(NC(=O)c2ccc(Br)o2)c1` (centres undefined) was run?
The activation was 2.62%.

For `Cn1cnnc1Sc1nc2c(c(=O)n(C)c(=O)n2C)n1Cc1ccc(F)cc1`, which activation is on record?
The activation was -1.79%.

How did the activation turn out when `CCCCCC(=O)OCCNC(=O)c1cc2ccccc2oc1=O` was run?
The activation was -0.976%.

How did the activation turn out when `COc1cc(Nc2cc(N3CCN(c4ccc(F)cc4)CC3)c3noc4c3c2C(=O)c2ccccc2-4)cc(OC)c1OC` was run?
Its activation is 5.65% (active).

How did the activation turn out when `Cc1ccc(C(C)(C)C)c(OCCN2CCNCC2)c1` was run?
Its activation is 0.932%.

Which activation does the source give for `c1cnc(N2CCN(Cc3cccc4ccccc34)CC2)nc1` here?
The activation was 0.32%.

For `CCOc1ccc(C(=O)Nc2nnc(CC)s2)cc1[N+](=O)[O-]`, which activation is on record?
Its activation is 7.7% (active).

How did the activation turn out when `CC(=O)C1=C(O)C(=O)N(CC#N)C1c1ccc(F)cc1` (centres undefined) was run?
The activation was -0.438%.

How did the activation turn out when `COc1ccc(-c2cc(N)n(S(=O)(=O)c3ccc([N+](=O)[O-])cc3)n2)c(OC)c1` was run?
The activation was -0.106%.

Which activation does the source give for `CCn1cc(CNC(=S)Nc2cc(OC)ccc2OC)cn1` here?
Its activation is -1.23%.

With `O=C(CN1C(=O)S/C(=C\c2ccc(Cl)s2)C1=O)Nc1ccccc1F` as the compound, how does the activation read?
Its activation is 7.92% (active).

With `CCC(=O)Nc1cc(C(=O)O)ccc1C` as the compound, how does the activation read?
Its activation is 5.86% (active).

Which activation does the source give for `O=S(=O)(c1ccc2c(c1)CCCC2)N1CCOC(c2ccccc2)C1` (centres undefined) here?
Its activation is -1.43%.

Which activation does the source give for `COc1ccc(C(=O)NNC(=O)c2ccccc2[N+](=O)[O-])cc1OC` here?
The activation was -0.216%.

For `O=[N+]([O-])c1ccc(S(=O)(=O)NCCc2ccccc2)cc1`, which activation is on record?
The activation was 0.345%.

How did the activation turn out when `O=C(CN1C(=O)CCC1=O)Nc1ccc(S(=O)(=O)N2CCOCC2)cc1` was run?
Its activation is 6.57% (active).

How did the activation turn out when `COc1ccc(NC(=O)c2nn3c(C(F)(F)F)cc(-c4ccccc4)nc3c2Br)c(OC)c1` was run?
Its activation is 2.64%.

How did the activation turn out when `Cc1ccc(C2(C)NC(=O)N(CC(=O)c3ccc(Br)s3)C2=O)cc1` (centres undefined) was run?
Its activation is 1.11%.

For `COc1cc(NC(=O)c2cccc(Br)c2)ccc1NC(=O)c1ccco1`, which activation is on record?
The activation was 0.388%.

`COc1ccc(OC)c(NC(=O)CN(c2cccc(C)c2C)S(C)(=O)=O)c1` was tested. Which activation did it give?
The activation was 5.98% (active).

`Cc1ccc(CNC(=O)CCC2CCCN(C(=O)c3cccc(-c4ccco4)c3)C2)o1` (centres undefined) was tested. Which activation did it give?
Its activation is -0.6%.

With `COc1cccc(-c2nc3nc(C)c(CCC(=O)NC4CCCC4)c(C)n3n2)c1` as the compound, how does the activation read?
The activation was 0.324%.

With `CC1=C(C(=O)Nc2ccccc2C(F)(F)F)C(c2ccccn2)C2=C(CC(C)(C)CC2=O)N1` (centres undefined) as the compound, how does the activation read?
The activation was 0.421%.

— PubChem BioAssay AID1508602 (The Scripps Research Institute Molecular Screening Center, 2020)
